Assay results taken from PubChem BioAssay (NCI).
This is part of a sample that, as a whole, favours compounds with a hit. Of some 79,000 tested, about 15% had one in any assay. Active and inactive are the calls of the source. Rule as the data show it: active = growth inhibition above about 70%; inactive = the rest.

Experiment: NCI Yeast Anticancer Drug Screen. Data for the mec2-1 strain (AID 157)
Conditions: S. cerevisiae mec2-1 strain, at 50.0 µM, hits give high values
Method: Growth inhibition of yeast strains with defined genetic alterations is measured as a screen for potential anti-cancer activity. Selected strains with alterations in DNA damage repair or cell cycle control were exposed to compounds and growth inhibition was measured relative to vehicle treated controls. The strain used in this assay is mec2-1

SMILES | growth inhibition
C#CCSc1nnnn1-c1ccccc1 | -19.9% (inactive)
CCOC(=O)C1(N)CCCCC1 | 0.45% (inactive)
CC(C)N1CC(=O)N2CSCC2C1=O (stereo not given) | 8.3% (inactive)
NC(CSSCC(N)C(=O)O)C(=O)O (stereo not given) | -20% (inactive)
Cn1c(=O)c2[nH]c(CCCCC(=O)O)nc2n(C)c1=O | -13.2% (inactive)
C[C@H](CCC[C@H](C)OS(=O)(=O)c1ccccc1)OS(=O)(=O)c1ccccc1 | -3.9% (inactive)
CCOC(C=O)OCC | 6% (inactive)
O=[N+]([O-])c1ccc2[nH]c(=S)n(/C=C(/c3ccc(Cl)cc3Cl)S(=O)(=O)Cc3ccc(Cl)cc3Cl)c2c1 | -13.8% (inactive)
CSc1nc2[nH]ncc2c(=O)[nH]1 | 5.85% (inactive)
Cc1cccc(C)c1NC(=S)/N=C\c1c(O)[nH]c(=O)[nH]c1=O | -27.2% (inactive)
O=C(O)c1cc(I)ccc1O | -0.3% (inactive)
NNc1ncnc2c1ncn2C1OC(CO)C(O)C1O (stereo not given) | -12.8% (inactive)
CCCCCC(=O)OCCC1CCCCC1 | 9.3% (inactive)
Cc1cc2nc(C)c(C)nc2cc1C | -37.9% (inactive)
O=C1NCC2CCCC1C2 (stereo not given) | -8.15% (inactive)
C=CCC(OC(C)=O)c1ccc(OC)c(OC)c1 (stereo not given) | 1.35% (inactive)
NC(CCl)=NCC12CC3CC(CC(C3)C1)C2 | 25.9% (inactive)
CCOC(=O)/C(C#N)=C\c1c[nH]c2ccccc12 | 23.9% (inactive)
CSc1nsc(N)n1 | 2.5% (inactive)
C=CC(=O)OC1CCC(C(C)(C)CC)CC1 (stereo not given) | 14.1% (inactive)

SMILES | growth inhibition
CC(CCC#N)(CCC#N)C(=O)c1ccccc1 | 25.7% (inactive)
CC(=O)c1cccc(NS(=O)(=O)c2ccc(C)cc2)c1 | -21.2% (inactive)
OCC1OC(n2ccc3c2ncn2ncnc32)C(O)C1O (stereo not given) | 3.45% (inactive)
O=C1CSc2ccccc2N1 | -8.45% (inactive)
C=CC(C)(C)n1cc(C2=C(O)C(=O)C(c3cn(C(C)(C)C=C)c4ccccc34)=C(O)C2=O)c2ccccc21 | -26.6% (inactive)
O=S(=O)(O)c1cccc2cccnc12 | 1.95% (inactive)
CC(=O)NCNC(C)=O | 5.4% (inactive)
CC(C)(N)CO[C@H]1C[C@H]2CC[C@@]1(C)C2(C)C | -5.7% (inactive)
O=Cc1ccc(F)cc1 | -23.6% (inactive)
Cc1ccc(S(N)(=O)=O)cc1Cl | -20.1% (inactive)
S=c1nc2[nH]c3ccccc3c2n[nH]1 | -17.9% (inactive)
Cn1c2ccccc2c2nnc(NCCCCO)nc21 | 18.3% (inactive)
C=C(C)[C@@H]1CC[C@]2(CO)CC[C@]3(C)[C@H](CC[C@@H]4[C@@]5(C)CC[C@H](O)C(C)(C)[C@@H]5CC[C@]43C)[C@@H]12 | -4.3% (inactive)
CCC(C)C1CCC(O)CC1 (stereo not given) | 9.55% (inactive)
CSCCC(NC(=O)C(Cl)Cl)C(=O)O (stereo not given) | -3% (inactive)
C=CCC(OC(C)=O)c1ccc(C(C)C)cc1 (stereo not given) | 0.9% (inactive)
CCOC(=O)CNC | -3.25% (inactive)
CC(=O)c1cccc(N(C)S(=O)(=O)c2ccc(C)cc2)c1 | 7.1% (inactive)
NNC(=O)N/N=C1\C(=O)N(c2nccs2)C(=O)C(=O)C1c1nc2ccccc2s1 (stereo not given) | -21.8% (inactive)
COc1cc(OC)c2cc(C(=O)c3ccc(C#N)cc3)c(=O)oc2c1 | -12.1% (inactive)
